Screening data: PubChem, National Center for Advancing Translational Sciences (NCATS)
ELG1 repair inh = inhibitors of ELG1-dependent DNA repair in HEK293T cells | HEK293T ELG1-luciferase reporter, luminescence, 16 h; DNA damage induced by 5-fluorouridine | 330,000 tested, 2.3% active | Potency, µM (top dose mostly 46.1 µM), without a hit: at the highest dose activity change, negative = inhibition, hits mostly inhibitors; note: potency is the fitted concentration of half-maximal effect; nearly all actives have a fitted effect of over 55% in size
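Quantitative HTS, concentration-response format. 2,000 cells/well co-treated with 5-fluorouridine and compound, 16 hr in 5% CO2 at 37 °C; ONE-Glo luminescence read after 30 min.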
TDP1 inh = blocks human tyrosyl-DNA phosphodiesterase 1; Q9NUW8; recombinant TDP1, AlphaScreen DNA substrate cleavage; Potency, µM (top dose mostly 130 µM), for the others: at the top dose activity change, negative = inhibition, hits mostly inhibitors; 350,000 tested, 0.28% active; AID 485290; note: potency is the fitted concentration of half-maximal effect; nearly all actives have a fitted effect of over 40% in size
Target sequence (Q9NUW8 whole entry, looked up): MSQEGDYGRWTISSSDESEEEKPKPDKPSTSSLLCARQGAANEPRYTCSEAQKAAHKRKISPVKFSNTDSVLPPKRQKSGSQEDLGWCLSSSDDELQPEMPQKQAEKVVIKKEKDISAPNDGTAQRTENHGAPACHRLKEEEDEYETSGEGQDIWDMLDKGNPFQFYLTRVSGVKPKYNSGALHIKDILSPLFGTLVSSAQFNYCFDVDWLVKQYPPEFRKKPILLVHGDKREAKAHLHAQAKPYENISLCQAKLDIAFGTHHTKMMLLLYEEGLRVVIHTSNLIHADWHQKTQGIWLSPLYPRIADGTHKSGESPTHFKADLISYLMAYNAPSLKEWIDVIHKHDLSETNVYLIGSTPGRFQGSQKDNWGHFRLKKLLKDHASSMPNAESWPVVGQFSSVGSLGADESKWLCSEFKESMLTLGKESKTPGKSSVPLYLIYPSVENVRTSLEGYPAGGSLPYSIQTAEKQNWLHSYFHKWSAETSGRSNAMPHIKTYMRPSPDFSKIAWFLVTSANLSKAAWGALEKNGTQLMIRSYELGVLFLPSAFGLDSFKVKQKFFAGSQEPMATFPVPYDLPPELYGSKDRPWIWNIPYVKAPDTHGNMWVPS
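AlphaScreen read-out: signal falls as enzyme removes the 3' tyrosine-FITC from a 5'-biotinylated DNA oligo (15 nM, 5 min, RT). Enzyme was E. coli-made recombinant Tdp1 at 1 nM, exposed to compound for 15 min beforehand; beads 10 ug/ml, 10 min.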
Giardia kill = Giardia lamblia killing | 340,000 tested, 0.15% active | activity change, % at 7.66 µM, hits read low | Giardia lamblia trophozoite viability; in the data active = activity change below about -80%; inconclusive = between about -30% and that limit;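 note: parasites exposed to compound for two days anaerobically before the ATP read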
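Media and compound were dispensed first, then trophozoites at 100 cells/well; plates sat 48 hrs at 37 deg C without oxygen before ATP luminescence reagent was added and read after 15-30 min at room temperature.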
IL1B secr inh = inflammasome signaling inhibition, IL-1 beta readout; THP-1 LPS/ATP IL-1B secretion, AlphaLISA, 16 h; hits give low values; activity change, % at 57.5 µM; 360,000 tested, 4.7% active; AID 743279; in the data active = activity change below about -50%; inconclusive = mostly about -30% to -49%
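THP-1 cells pretreated 1 hr with compounds (up to 57.5 uM final), then stimulated with LPS (250 ng/mL final) plus ATP (1.25 mM final); secreted IL-1B measured by AlphaLISA after 16 hr, decreased signal indicating inhibition.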
DT40 TDP1 CPT = DT40-hTDP1 cell growth loss with CPT; chicken DT40 Tdp1-/-;hTDP1 cells + 20 nM CPT, ATP luminescence, 48 h; Potency, µM (titrated, usually from 46.2 µM), for the others: top-dose activity change, negative = growth inhibition, most hits filed as inhibitors; 420,000 tested, 12% active; note: potency is the fitted concentration of half-maximal effect; nearly all actives have a fitted effect of over 55% in size
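Chicken DT40 Tdp1-/- cells stably complemented with human TDP1 were seeded at 400 cells/well in medium containing 20 nM camptothecin, exposed to pin-transferred compounds, and grown at 37 °C for at least 48 hr. Viability was read as ATP luminescence.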
TDP1 cell noCPT = qHTS for Inhibitors of human tyrosyl-DNA phosphodiesterase 1 (TDP1): qHTS in cells in absence of CPT; Potency, µM (series often up to 46.2 µM), for inactives: top-dose activity change, negative = growth inhibition, most hits filed as inhibitors; 420,000 tested, 15% active; DT40 Tdp1-/- hTDP1 cells, no CPT, ATP luminescence, 48 h; note: potency is the fitted concentration of half-maximal effect; nearly all actives have a fitted effect of over 55% in size
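Camptothecin absent (DMSO only). Human TDP1-complemented DT40 knockout cells, 400 cells/well, 37 °C for minimum 48 hr; ATP measured via CellTiter-Glo, 30 min dark incubation, luminescence.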
* marks the source's active call; other numbers are inactive results; ? = inconclusive; . = no result given; [ ] = another dose, or the depositor's remark. An excerpt weighted towards active compounds, which were near 19% of everything screened. Unless noted, calls come from the whole dose curve; as a rule, active = well fitted curve in the direction sought with a large enough effect; inconclusive = small, poorly fitted or top-dose-only effect, or another doubt; inactive = no such curve, though single readings can be large; an effect the other way counts as inactive or inconclusive. % is set by controls: 0 for no effect and ±100 for the full control effect.

SMILES	ELG1 repair inh	TDP1 inh	Giardia kill	IL1B secr inh	DT40 TDP1 CPT	TDP1 cell noCPT
O=S(=O)(c1ccccc1)N1N=C(c2ccccc2)CC1c1ccccc1 (stereo not given)	-14%	3%	-6	-4	?	?
CCCCOC(=O)c1ccc(NC(=O)C(=O)NCc2ccncc2)cc1	?	0%	10	24	23µM*	23µM*
Nc1c(-c2ccc(Cl)cc2)cnn1-c1ccccc1	?	.	-12	-19	-29%	-8%
COCC#Cc1ccc(C2C(C)CCC3C(=O)N4C(CCC(C)C4c4ccc(C#CCOC)cc4)C(=O)N32)cc1 (stereo not given)	.	8%[21 µM]	.	.	.	.
Cc1ccc(NC(=O)C2CCN(c3cc(C)nc4c(-c5ccc(Cl)cc5)c(C)nn34)CC2)c(C)c1	.	6%	.	.	4%	-1%
COc1cc(CCC(=O)Nc2ccc(C)c(S(=O)(=O)N3CCCCCC3)c2)cc(OC)c1OC	?	1%	-6	3	10µM*	7.3µM*
COc1ccc(-n2nc(C(=O)NCC(=O)Nc3cccc(Cl)c3)c3ccccc3c2=O)cc1	13µM*	-1%	22	-3	?	?
CN(CC(=O)Nc1cc(C(F)(F)F)ccc1-n1cncn1)Cc1ccccc1N1CCOCC1	.	.	23	?	?	?
CCCN(C(=O)c1cc2c(=O)[nH]c3ccc(C)cc3c2s1)c1ccc(CC)cc1	.	4%	.	.	-3%	-11%
COc1ccc(CCNC(=O)C2CCCN(S(C)(=O)=O)C2)cc1 (stereo not given)	-6%	.	16	33	0%	-10%
CCN(CCO)c1nc(NCc2ccccc2)c2cnn(C)c2n1	-6%	4%	4	2	?	?
O=S1(=O)CC(N2CCC(Cc3ccccc3)CC2)CN1Cc1ccc(F)cc1 (stereo not given)	.	.	.	-2	26µM*	13µM*
O=C(Cn1c(=O)c2cccn2c2ccc(F)cc21)N1CCN(c2ccccc2)CC1	.	3%	.	.	-12%	-15%
CC(C)c1ccc(NC(=O)CSc2nnc(-c3ccccc3)n2C)cc1	.	.	.	.	-15%	-11%
COc1cc(Cl)ccc1NC(=S)N(CCCN1CCOCC1)Cc1cn(C)c2ccccc12	?	8%	-26	?	16µM*	21µM*
CCCOc1ccc(F)cc1-c1cc(C(=O)NCc2cccc(Cl)c2)[nH]n1	.	.	.	-16	23µM*	?
CNC(=O)c1cc2c(-c3ccccc3)nn(C)c2s1	8%	.	-15	-11	?	21µM*
CNC(=O)C1(C(F)(F)F)C/C(=C\CCO)CCCO1 (stereo not given)	0%	-2%	-17	16	2%	-9%
O=C1N=C(N2CCN(c3ccccc3)CC2)S/C1=C\c1ccco1	?	-5%	3	-27	-23%	-14%
O=C(CN(CCc1ccccc1)S(=O)(=O)c1ccc(Cl)cc1)N/N=C/c1ccc2c(c1)OCO2	-9%	3%	4	20	-16%	-12%
Cc1ccc(NC(=O)Cc2ccccc2)cc1S(=O)(=O)N1CCOCC1	?	-1%	18	-4	-21%	-4%
O=[N+]([O-])c1cc(S(=O)(=O)N2CCOCC2)ccc1NS(=O)(=O)c1ccccc1	-6%	0%	?	-83*	21%	-22%
Cc1ccccc1Nc1c(-c2ccc(N3CCOCC3)cc2)nc2cccc(C)n12	.	4%[12.3 µM]	.	.	?	?
COc1ccc2[nH]c(C)c(CCNC(=S)Nc3cc(C)cc(C)c3)c2c1	-12%	11%	?	-13	?	?
COc1ccc(CNC(=O)CSc2nc(-c3ccc(OC)cc3)cc(C(F)(F)F)n2)cc1	.	3%	.	.	-20%	-17%
SMILES	ELG1 repair inh	TDP1 inh	Giardia kill	IL1B secr inh	DT40 TDP1 CPT	TDP1 cell noCPT
O=C1C[C@@H](O)[C@@H](O)[C@@H]2[C@H]3C(=O)N(c4ccc(F)cc4F)C(=O)[C@@H]3CC[C@@H]12	.	6%[21 µM]	.	.	.	.
Cc1cccc(NC(=O)COC(=O)c2nn(-c3ccccc3C(F)(F)F)cc2O)c1C	.	.	.	16	?	-26%
C[C@H]1Cc2c(COc3ccccc3)nc3c(c2CO1)CN(C(=O)C1CCCCC1)CC3	.	8%[12.3 µM]	.	.	.	.
O=C(Cc1ccc([N+](=O)[O-])cc1)Nc1cc(C(F)(F)F)cc(C(F)(F)F)c1	?	1%	6	.	4.1µM*	6.5µM*
COc1ccc(-c2nnc(SCC(=O)NCc3ccc(C)cc3)nc2-c2ccc(OC)c(OC)c2)cc1OC	.	9%	.	.	15µM*	18µM*
CC(C)c1ccc2nc(NC(=O)C3CC3)sc2c1	?	.	4	-57*	?	?
Cn1nc(-c2ccccc2F)c2cc(C(=O)NCCc3ccc(Cl)cc3)sc21	.	-2%	.	.	?	16µM*
CC(C)(C)OC(=O)N1CCC(c2c(C(=O)N3CCCCC3)cnn2-c2ccc(F)cc2F)CC1	.	3%	.	.	?	?
Cc1ccc(C(=O)CSc2nc3ccccc3c(=O)[nH]2)cc1C	19%	12%	-15	22	?	?
CCc1ccc(C(=O)c2cncc(Br)c2)cc1	.	0%	-9	-17	10µM*	8.2µM*
O=C(CSc1nnc2c(Cl)cc(C(F)(F)F)cn12)NCc1ccc(F)cc1	-19%	-3%	15	6	4%	-23%
c1ccc(-c2nnsc2-c2nc3ccccc3[nH]2)cc1	4%	0%	-16	55	-5%	?
CCCn1c(N/N=C\C=C\c2ccccc2)nc2c1c(=O)[nH]c(=O)n2C	?	5%	-26	1	15µM*	16µM*
Cc1ccc(-c2cccc(C(=O)NCCc3ccccc3)n2)c2ccccc12	16%	-5%	4	-14	26µM*	16µM*
